Here are results for twelve compounds from the supplement of paper PMC10981050.

One experiment relates to MOLM14. The experiment is described as follows: cell viability relative to vehicle control; higher = less cytotoxic. The note with it: 10 µM; SRSF2 genotype: SRSF2 P95H/wt. Summed up: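 Four leukaemia lines, as CRISPR-edited mutant clones and isogenic wild-type clones, were tested against Selleck bioactive, kinase and epigenetic probe libraries after removal of identity-inconsistent compounds. Cells were exposed to a single 10 µM dose for 48 h, and CellTiter-Glo luminescence was then read. Viability was calculated relative to the on-plate vehicle control.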
What is called cell viability is a read-out of living cells in per cent, often relative to untreated cells. Take `Nc1ccc(Oc2ccc(-c3ccc(Oc4ccc(N)cc4)cc3)cc2)cc1` [4,4prime-Bis(4-aminophenoxy)biphenyl]: the cell viability was 100%.
On the same count and under the same terms, as for `CCCCCOC(=O)Nc1nc(=O)n([C@@H]2O[C@H](C)[C@@H](O)[C@H]2O)cc1F` [Capecitabine (Xeloda)], the figure is 101%; as for `C=CC(=O)Nc1cc(Nc2nccc(-n3cc(CN(C)C)c(-c4ccccc4)n3)n2)c(OC)cc1N1CCOCC1`, 74.2%.

Staying with this experiment, now noted: 10 µM; SRSF2 genotype: SRSF2 wt/wt.
`COc1ccc2cc(C(=O)O)ccc2c1` [6-Methoxy-2-naphthoic acid]: the cell viability is 93.8%.
Turning to `OC[C@H]1O[C@H](OCC2O[C@@H](O)[C@H](O)[C@@H](O)[C@@H]2O)[C@H](O)[C@@H](O)[C@H]1O` (some centres not stated) [Melibiose], the cell viability was determined as 108%.
Take `CNC(=O)c1ccc(-c2cnc3ncc(Cc4ccc5ncccc5c4)n3n2)cc1F`: the cell viability is 110%.
On the same count and under the same terms, as for `Nc1cc(C(Cl)=C(Cl)Cl)c(S(N)(=O)=O)cc1S(N)(=O)=O` [Clorsulon], the figure is 99.8%; as for `C[C@H](CCC(=O)O)[C@H]1CC[C@H]2[C@@H]3C[C@H](O)[C@@H]4C[C@H](O)CC[C@]4(C)[C@H]3CC[C@]12C` [Hyodeoxycholic acid (HDCA)], 97.5%; as for `COc1ccc(C[C@@H]2c3cc(Oc4cc(C[C@@H]5c6cc(OC)c(OC)cc6CCN5C)ccc4O)c(OC)cc3CCN2C)cc1` [Neferine], 109%.
Turning to `CN1CC(O)c2cc(N=NC(N)=O)c(O)cc21` (configuration not stated) [Carbazochrome], the cell viability was 101%.
Same read-out and setting: for `COc1ccccc1N1CCN(CCN(C(=O)C2CCCCC2)c2ccccn2)CC1` the value was 77.3%; for `CCCCCCCCCC[C@H](C(=O)O)[C@]1(C(=O)O)CCC(=O)O1` [Spiculisporic Acid], 110%.
